Measurements reported in the supplement of paper PMC6555819.

test system: PPARa:RXRa (NR concentration 270 nM, RXRa partner concentration 90 nM); assay: PBM binding z-score (relative to random genomic background probes); higher = stronger binding; sequences stand for … in GC…GCGATTGACAGCGTAGAATGAAGG
Summary of the method: (§1)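 Scanned fluorescence from custom Agilent 4×180K protein-binding microarrays was regression-normalized. Binding z-scores use random background probes as reference. Ligand-free nuclear receptor dimers were incubated on the arrays for 1 h and detected with antibodies against each partner (one per run).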

Compared with TCTCGGAGGACACGAAGGTCAGAGCCTTCCAGAG, ACAGACAGGTGAGTGAAGGTAACGCAGCTGGACG is lower in PBM binding z-score: 2.1 for the first, 0.197 for the second.

Going from AGTCAAAGTTCAGGACGAGGTATCGTAAAGCACG to TCTAGTTGGTCACGGCGGTCACACACGACGGGTA, the PBM binding z-score falls from 2.98 to 1.39.

Compared with ACTGACGGGTCAACGAGGTTATAGCACGCGTATA, TCGAGTAGGTTAGGGGCAATCAGAATGGCGTCGA is lower in PBM binding z-score: 5.03 for the first, 1.41 for the second.

Going from AGAATGAGGTTAAGATCAGCGAAACAGAATACAT to TCAGACAAGTGAAGGTAACTCAGGTACGCAGTCG, the PBM binding z-score falls from 3.72 to 0.902.

First: ACTATTAGTTGACTTAGGGCAACCGCTACGACGC
Second: ATGTGTAGGTTAAGGGTCATTCAGGTTGGTTCGC
The PBM binding z-score of the first is lower: -0.0454 for the first, 5.72 for the second.

Going from CAAACTCGGTCACGAAAGGTCAAAGTCGAATGAC to ATATATAGGTTACATCCGGGTCATTCAGGCTATG, the PBM binding z-score falls from 5.95 to 4.67.

Compared with AGAATGAGGTTACCAAAGATCATGGAAACGCTTG, TTACCAAGCTGAAAGGTCGTTGATGCACGCCTTG is lower in PBM binding z-score: 3.63 for the first, 2.08 for the second.

First: CTCGAAAGGTCGTGCTCAGCTGAGTATACCAAAC
Second: ACCGAAAGGTCGACGAGGTGAGTATACACCGTTT
The PBM binding z-score of the first is higher: 4.67 for the first, 4.42 for the second.

Going from AGCATGAGGTTATTAAGATCAGGGAATTGCGGTC to AGAACGAGGGCAATGATTTGATAGCACGGGTGGC, the PBM binding z-score falls from 2.03 to 1.41.

Going from TCATATAGGTAATACAGGTGACAGTCGGCATCTA to CCTAGCAGGCCAATCTGGGCCACTCAAGGCTTGA, the PBM binding z-score falls from 1.77 to 0.492.

First: CCAAACAGGTGAGAAGGTAACTCAGCCTCGATTA
Second: GTTAGTTGGTCAGTAAAAGGTCACACACCGGTCG
The PBM binding z-score of the first is lower: 0.653 for the first, 4.6 for the second.

Compared with TCATATAGGTAAATGCTAGGGGAAAGTCCGATCT, CCTTACGGTTCACTCCAGGTTATAGCATCGGAGT is higher in PBM binding z-score: 1.21 for the first, 2.21 for the second.

Compared with ACTAGCAGGCCAAGTTTGGGTCTCTCAAACAAAG, TCGACTAGGTTAGTCGGGGCATTCAGCCAACATA is higher in PBM binding z-score: -0.417 for the first, 0.668 for the second.

Going from ATCTCTAGGTAACGAAGTTCAGTGAATGCCGAAC to CATACAGGGTCAGCCAGGCCAGAGTAGGGACGGC, the PBM binding z-score rises from 0.915 to 4.45.

Compared with ATATGAAGGTTAGCTGGGGTCATTCAGACTAGGC, ATCTCTAGGTAAAGATAGTTCAGCGAATGCAAAT is lower in PBM binding z-score: 4.7 for the first, 0.777 for the second.

First: TATACAGGGTCAAAGCCCAGAGTACGAATGTCGA
Second: TCTGCTAAGTCAACGATGGTCAGCTAATCTGCTA
The PBM binding z-score of the first is higher: 5.93 for the first, -0.269 for the second.

First: ATATGTAGGTTACATCCGGGTTATTCAGGCTATG
Second: CCTATTACTTGACCATAAGGGCAACCGAAGCTCG
The PBM binding z-score of the first is higher: 3.59 for the first, 0.711 for the second.

Going from CCTATTAGTTGACCATAAGGGCGACCGAAGCTCG to TCTAGTTGGTCACTGAGGTCACACACGACGGGTA, the PBM binding z-score rises from 0.197 to 4.32.

Compared with TCTGCTAGGTCAACGATGGTCAGCTCATCTGCTA, AGAATGAGGTTATACGCAGATCAGGGAAGAAAGT is higher in PBM binding z-score: 3.34 for the first, 3.39 for the second.

First: TCTATTAGTTGTTTAGGGCAACCGAAACAGCGGA
Second: CCCGACAGGTGAAAGGTAACTCAGTCTGGTACGC
The PBM binding z-score of the first is lower: 0.938 for the first, 3.39 for the second.

test system: PPARg:RXRa (NR concentration 180 nM, RXRa partner concentration 90 nM); assay: as above
Summary of the method: as §1

Going from TCTCGGAGGACACGAAGGTCAGAGCCTTCCAGAG to ACAGACAGGTGAGTGAAGGTAACGCAGCTGGACG, the PBM binding z-score rises from 0.565 to 0.826.

First: AGTCAAAGTTCAGGACGAGGTATCGTAAAGCACG
Second: TCTAGTTGGTCACGGCGGTCACACACGACGGGTA
The PBM binding z-score of the first is higher: 3.89 for the first, 1.12 for the second.

First: ACTGACGGGTCAACGAGGTTATAGCACGCGTATA
Second: TCGAGTAGGTTAGGGGCAATCAGAATGGCGTCGA
The PBM binding z-score of the first is higher: 3.34 for the first, 1.53 for the second.

First: AGAATGAGGTTAAGATCAGCGAAACAGAATACAT
Second: TCAGACAAGTGAAGGTAACTCAGGTACGCAGTCG
The PBM binding z-score of the first is higher: 2.3 for the first, 0.548 for the second.

Going from ACTATTAGTTGACTTAGGGCAACCGCTACGACGC to ATGTGTAGGTTAAGGGTCATTCAGGTTGGTTCGC, the PBM binding z-score rises from 0.482 to 9.4.

First: CAAACTCGGTCACGAAAGGTCAAAGTCGAATGAC
Second: ATATATAGGTTACATCCGGGTCATTCAGGCTATG
The PBM binding z-score of the first is lower: 6.08 for the first, 6.17 for the second.

Compared with AGAATGAGGTTACCAAAGATCATGGAAACGCTTG, TTACCAAGCTGAAAGGTCGTTGATGCACGCCTTG is lower in PBM binding z-score: 2.88 for the first, 1.29 for the second.

Compared with CTCGAAAGGTCGTGCTCAGCTGAGTATACCAAAC, ACCGAAAGGTCGACGAGGTGAGTATACACCGTTT is higher in PBM binding z-score: 2.52 for the first, 2.71 for the second.

Compared with AGCATGAGGTTATTAAGATCAGGGAATTGCGGTC, AGAACGAGGGCAATGATTTGATAGCACGGGTGGC is higher in PBM binding z-score: 0.647 for the first, 1.57 for the second.

Compared with TCATATAGGTAATACAGGTGACAGTCGGCATCTA, CCTAGCAGGCCAATCTGGGCCACTCAAGGCTTGA is lower in PBM binding z-score: 1.81 for the first, -0.0153 for the second.

Going from CCAAACAGGTGAGAAGGTAACTCAGCCTCGATTA to GTTAGTTGGTCAGTAAAAGGTCACACACCGGTCG, the PBM binding z-score rises from 0.64 to 3.42.

First: TCATATAGGTAAATGCTAGGGGAAAGTCCGATCT
Second: CCTTACGGTTCACTCCAGGTTATAGCATCGGAGT
The PBM binding z-score of the first is higher: 0.788 for the first, 0.562 for the second.

Going from ACTAGCAGGCCAAGTTTGGGTCTCTCAAACAAAG to TCGACTAGGTTAGTCGGGGCATTCAGCCAACATA, the PBM binding z-score rises from -0.897 to 0.144.

Compared with ATCTCTAGGTAACGAAGTTCAGTGAATGCCGAAC, CATACAGGGTCAGCCAGGCCAGAGTAGGGACGGC is higher in PBM binding z-score: 0.812 for the first, 3.65 for the second.

First: ATATGAAGGTTAGCTGGGGTCATTCAGACTAGGC
Second: ATCTCTAGGTAAAGATAGTTCAGCGAATGCAAAT
The PBM binding z-score of the first is higher: 2.43 for the first, 0.334 for the second.

First: TATACAGGGTCAAAGCCCAGAGTACGAATGTCGA
Second: TCTGCTAAGTCAACGATGGTCAGCTAATCTGCTA
The PBM binding z-score of the first is higher: 6.29 for the first, -0.51 for the second.

First: ATATGTAGGTTACATCCGGGTTATTCAGGCTATG
Second: CCTATTACTTGACCATAAGGGCAACCGAAGCTCG
The PBM binding z-score of the first is higher: 5.15 for the first, 0.8 for the second.

Going from CCTATTAGTTGACCATAAGGGCGACCGAAGCTCG to TCTAGTTGGTCACTGAGGTCACACACGACGGGTA, the PBM binding z-score rises from 0.29 to 3.24.

First: TCTGCTAGGTCAACGATGGTCAGCTCATCTGCTA
Second: AGAATGAGGTTATACGCAGATCAGGGAAGAAAGT
The PBM binding z-score of the first is higher: 2.4 for the first, 1.58 for the second.

Compared with TCTATTAGTTGTTTAGGGCAACCGAAACAGCGGA, CCCGACAGGTGAAAGGTAACTCAGTCTGGTACGC is higher in PBM binding z-score: -0.0257 for the first, 5.1 for the second.
